Measurements: PubChem BioAssay AID493216 (National Center for Advancing Translational Sciences (NCATS), 2011)
Active and inactive are the calls of the source. Calls follow the shape of the full dose curve.

Molecular target: Polyunsaturated fatty acid lipoxygenase ALOX12 (Homo sapiens) (UniProt P18054)
Experiment: Inhibitors of 12-hLO (12-human lipoxygenase): Cuvette-Based Hit Assay for Validation of Followup Compounds
Conditions: purified 12-hLO, cuvette absorbance 234 nm
Experimental: The enzyme activity of 12-hLO was determined by a direct measurement of product formation by monitoring the absorbance at 234 nm in a 2 mL cuvette. IC50 values of inhibitors were obtained by measuring the enzymatic rate at a variety of concentrations (Carroll et al, Segraves et al). This assay was used to validate actives or inconclusive putative inhibitors identified in the primary screen (see related BioAssay AIDs). Assay Provider: Holman, T.R., University of California, Santa Cruz Screening Center PI: Austin, Christopher P. Screening Center: NIH Chemical Genomics Center
For control experiments, 2 mL of substrate buffer (10 uM arachidonic acid / 25 mM HEPES / 0.01% (v/v) Triton X-100, pH 8.0) was aliquoted in a cuvette with a magnetic stir bar. After equilibrium was ensured, an aliquot of inhibitor solvent was added (DMSO), and equilibrium was once again assured. The reaction was started by adding enzyme to the cuvette and the reaction was followed until completed. The inhibition experiments were performed as above, except the actual inhibitory compound was added instead of vehicle. To achieve an IC50, typically 5 concentrations of the inhibitor were studied. If the inhibitor concentration was constant, then five different reaction volumes were used. […] 3; No change in absorbance ensured. […] 5; No change in absorbance ensured. […]

Polyunsaturated fatty acid lipoxygenase ALOX12 (Homo sapiens), sequence (P18054 whole entry, looked up): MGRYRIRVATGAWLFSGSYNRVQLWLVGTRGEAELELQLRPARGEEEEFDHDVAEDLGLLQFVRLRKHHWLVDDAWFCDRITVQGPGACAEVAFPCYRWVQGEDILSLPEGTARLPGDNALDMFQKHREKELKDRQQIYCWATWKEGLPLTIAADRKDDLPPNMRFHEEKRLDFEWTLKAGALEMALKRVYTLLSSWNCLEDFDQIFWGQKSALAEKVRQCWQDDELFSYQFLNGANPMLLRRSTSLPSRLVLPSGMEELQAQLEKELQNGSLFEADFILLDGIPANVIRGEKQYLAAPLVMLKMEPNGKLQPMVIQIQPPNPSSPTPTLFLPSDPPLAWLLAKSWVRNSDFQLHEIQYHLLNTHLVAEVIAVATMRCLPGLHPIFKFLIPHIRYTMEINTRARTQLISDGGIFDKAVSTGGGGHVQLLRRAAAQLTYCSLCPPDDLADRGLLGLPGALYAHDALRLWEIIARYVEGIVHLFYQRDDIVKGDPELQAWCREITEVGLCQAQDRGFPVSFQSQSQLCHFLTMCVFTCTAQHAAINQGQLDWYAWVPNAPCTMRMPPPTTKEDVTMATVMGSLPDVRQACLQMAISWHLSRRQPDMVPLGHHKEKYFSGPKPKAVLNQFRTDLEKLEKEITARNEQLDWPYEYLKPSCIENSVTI

`CC(Oc1ccc(Cl)cc1Cl)C(=O)Nc1ccc(S(=O)(=O)Nc2cnc3ccccc3n2)cc1` (stereo unspecified) was tested, and the Potency was 22.6 µM (active).
